This is a sample that favours compounds with a hit; in the whole collection about 21% have one here.
Pf growth 96h – Primary qHTS for delayed death inhibitors of the malarial parasite plastid, 96 hour incubation | P. falciparum luciferase reporter growth, 96 h | Potency, µM (doses to about 28.7 µM), usual class: inhibitors | 6.9% of 320,000 active | AID 504834, 2011
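96 h incubation, 37 C, 5% CO2, of luciferase-reporter P. falciparum-infected RBCs (2% hematocrit, 0.05% parasitemia final) with test compounds; endpoint luminescence.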
Pf growth 48h – Primary qHTS for delayed death inhibitors of the malarial parasite plastid, 48 hour incubation | P. falciparum luciferase growth in erythrocytes, 48 h | Potency, µM (top dose mostly 28.7 µM), actives largely listed as inhibitors | 5.9% of 310,000 active
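Here the parasites carry a stable luciferase gene and grow inside erythrocytes in Albumax-based RPMI medium with compound for one erythrocytic cycle. Activity is scored as loss of luminescent signal.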
HCV inhibitor – qHTS Assay for Inhibitors of Hepatitis C Virus (HCV). Huh7.5.1 HCVcc-Cre infection, luciferase reporter, 44 h. Potency, µM (doses to about 41.8 µM), most hits filed as inhibitors. 3.4% of 340,000 active. AID 651820, 2012
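Luciferase read-out (15 sec integration) after a 15 min room-temperature substrate step quantifies HCVcc-Cre infection. Cells, 1,000 per well, had compound added 4 h post-plating, then virus at ~0.5 moi, and were cultured 44 h.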
Shiga toxin inh – A qHTS for Small Molecule Inhibitors of Shiga Toxin; Vero cells, Shiga toxin protein synthesis inhibition reporter; inhibition, % at 38.7 µM; 9.2% of 290,000 active; AID 2315, 2010; in the data active means inhibition mostly above about 28%, no sharp cut-off; inactive means mostly below about 43%
HCMV antiviral – qHTS Assay for inhibitors of the human cytomegalovirus (HCMV). HFF cells, HCMV-luciferase reporter, 72 h; stronger effect = lower value. activity change, negative = inhibition, % at 57.5 µM. 4.5% of 410,000 active. AID 1259415, 2018; in the data active means activity change below about -60%; inconclusive means no clear call, values can overlap the other calls; inactive means above about -39%
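Two-dose cell screen: HFF monolayers treated with compounds and infected with luciferase-expressing HCMV at 1 PFU/cell, 72 h at 37C, then lysed for luciferase measurement.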
Cycloheximide cs – Cycloheximide Counterscreen for Small Molecule Inhibitors of Shiga Toxin; cell reporter, cycloheximide protein synthesis inhibition counterscreen; max response, %; 12% of 300,000 active; AID 2314, 2010; in the data active means max response mostly above about 13%, no sharp cut-off; inactive means mostly below about 14%; further: read at 38.3 µM for the half of the compounds with a filed dose
A number is an active result; ! = not confirmed by another sample. Unless noted, the call rests on the fitted dose curve; in most records, active means well fitted inhibition curve with a large enough effect; inconclusive means small, poorly fitted or top-dose-only effect, or another doubt; inactive means no such curve, though single readings can be large or run the other way.

`CCCCn1nnnc1C(c1cc2ccccc2o1)N1CCN(C/C=C/c2ccccc2)CC1` (stereo unspecified) gave HCMV antiviral inactive.
`O=C(CCN1C(=O)c2ccccc2S1(=O)=O)Nc1ccc(C(=O)O)cc1` gave Pf growth 96h 10.4µM, Pf growth 48h inactive, HCV inhibitor inactive, Shiga toxin inh inactive, HCMV antiviral inactive and Cycloheximide cs inactive.
`Cc1cc(N/N=C/c2cccc(Br)c2)nc2ccccc12` gave Pf growth 96h inactive, Pf growth 48h inconclusive, HCV inhibitor inactive, Shiga toxin inh 24, HCMV antiviral inactive and Cycloheximide cs 33.
For CCCN(CCC)CCCNc1ccc(C(=O)Nc2cccc(OC)c2)cc1[N+](=O)[O-] the results were Pf growth 96h inactive, Pf growth 48h 1.5µM, HCV inhibitor inconclusive, Shiga toxin inh inactive, HCMV antiviral inconclusive and Cycloheximide cs inactive.
`COc1ccc(OC)c(-n2c(-c3cccc(S(=O)(=O)N(C)C)c3)n[nH]c2=S)c1` gave Pf growth 96h inactive, Pf growth 48h inactive, HCV inhibitor inactive, Shiga toxin inh inactive, HCMV antiviral inactive and Cycloheximide cs inactive.
Screening COc1ccc(N(C)C(=O)c2oc(=O)c3ccccc3c2-c2ccc(C)cc2)c(OC)c1 returned Pf growth 96h inconclusive, Pf growth 48h inconclusive, HCV inhibitor 10µM, Shiga toxin inh inactive, HCMV antiviral inactive and Cycloheximide cs inactive.
For Nc1nonc1NN=C1CCCCC1 the results were Pf growth 96h inactive, Pf growth 48h inactive, HCV inhibitor inactive, Shiga toxin inh inactive, HCMV antiviral inactive and Cycloheximide cs 12.2.
`COc1cccc(N2CC(NC(=O)C3CCCCC3)CC2=O)c1` (stereo unspecified) gave HCMV antiviral inactive.
For CN(CC(=O)Nc1ccccc1Cl)C(=O)COC(=O)/C=C/c1cccc(C(F)(F)F)c1 the results were Pf growth 96h inactive, Pf growth 48h inconclusive, HCV inhibitor inactive and HCMV antiviral inactive.
Screening CCn1c2ccccc2c2cc(N=C3SC(CC(=O)Nc4ccccc4OC)C(=O)N3CCOC)ccc21 (stereo unspecified) returned Pf growth 96h inconclusive, Pf growth 48h 9.3µM, HCV inhibitor inactive, Shiga toxin inh inactive, HCMV antiviral inactive and Cycloheximide cs inactive.
For COC(=O)c1ccc2nc(NC(=O)CN3C(=O)CCC3=O)sc2c1 the results were Pf growth 96h 0.828µM, Pf growth 48h inactive, HCV inhibitor inactive, Shiga toxin inh inactive, HCMV antiviral inactive and Cycloheximide cs inactive.
`O=C(c1ccc2c(c1)OCCO2)C1CCN(C(=O)c2ccc(F)c(F)c2)CC1` gave Pf growth 96h inactive, Pf growth 48h inconclusive, HCV inhibitor inconclusive, Shiga toxin inh inactive, HCMV antiviral -67.5 and Cycloheximide cs inactive.
CO was read as Pf growth 96h inactive and Pf growth 48h inactive.
For O=C(Nc1cccc(Cl)c1Cl)c1ccc2c(c1)N(Cc1cccc(Cl)c1)C(=O)c1ccccc1S2(=O)=O the results were HCMV antiviral inactive.
COC(=O)/C=C/c1ccc(-n2cncn2)cc1 was read as Pf growth 96h inconclusive, Pf growth 48h inactive, HCV inhibitor inactive, Shiga toxin inh inactive, HCMV antiviral inconclusive and Cycloheximide cs 22.7.
Screening CC(C)(C(=O)N1CCC1(C)C(=O)Nc1ccccc1Br)c1ccccc1 (stereo unspecified) returned HCMV antiviral inactive.
For CN1C(=O)NC(=O)[C@]2(Cc3ccccc3N3CCN(c4ccccc4)CC32)C1=O (stereo partly specified) the results were Pf growth 96h inactive, HCV inhibitor inactive, Shiga toxin inh inactive, HCMV antiviral inactive and Cycloheximide cs 31.
`COc1ccc(-c2cc(C)no2)cc1S(=O)(=O)N1CC(C)Oc2ccccc21` (stereo unspecified) gave HCMV antiviral inactive.
For COc1cc(/C=C2\SC(N)=NC2=O)cc(Cl)c1O the results were Pf growth 96h inconclusive, Pf growth 48h inactive, HCV inhibitor inactive, HCMV antiviral inactive and Cycloheximide cs inactive.
c1ccc(OCc2nc(-c3ccccc3)no2)cc1 was read as Pf growth 48h inactive, HCV inhibitor inactive, Shiga toxin inh 100.1, HCMV antiviral inactive and Cycloheximide cs 58.1.
For CCN(CC)c1ccc(/C=C/C(=O)C2C(=O)C=C(C)OC2=O)cc1 (stereo unspecified) the results were Pf growth 96h inactive, Pf growth 48h inactive, HCV inhibitor inactive, Shiga toxin inh 100, HCMV antiviral inactive and Cycloheximide cs 26.
Screening CCC(C)[C@H](NC(=O)NCc1ccc(F)cc1)C(=O)O (stereo partly specified) returned Pf growth 96h inactive, Pf growth 48h inactive, HCV inhibitor inactive, Shiga toxin inh inactive, HCMV antiviral inactive and Cycloheximide cs inactive.
For COc1ccccc1C(=O)Nc1ccc(NC(=O)C2CCCCC2)nc1 the results were Pf growth 96h inactive, Pf growth 48h inconclusive, HCV inhibitor inactive, Shiga toxin inh inactive, HCMV antiviral inactive and Cycloheximide cs inactive.
For CCc1ccccc1NC(=S)N(CCN(C)C)Cc1cccs1 the results were Pf growth 96h inconclusive, Pf growth 48h inactive, HCV inhibitor inactive, Shiga toxin inh inactive, HCMV antiviral inactive and Cycloheximide cs inactive.
CCOC(=O)C1=C(COC(=O)/C=C/c2cccc(OC)c2OC)NC(=O)NC1C (stereo unspecified) was read as Pf growth 96h inactive, Pf growth 48h inactive, Shiga toxin inh 53, HCMV antiviral inactive and Cycloheximide cs 40.
Cc1nnc(C)n1/N=C/c1c(O)ccc2ccccc12 was read as Pf growth 96h inactive, Pf growth 48h inactive, HCV inhibitor inactive, Shiga toxin inh inactive, HCMV antiviral inactive and Cycloheximide cs inactive.
COCCN(C(=O)c1ccco1)c1nc(-c2ccc(OC)cc2)cs1 was read as HCMV antiviral inactive.
`CCN(c1ccccc1)S(=O)(=O)c1cc(C(=O)Nc2ccc(Br)cc2)ccc1F` gave Pf growth 96h inconclusive, Pf growth 48h inconclusive, HCV inhibitor 2.8µM!, Shiga toxin inh 65, HCMV antiviral -89 and Cycloheximide cs 14.
`O=C(N/N=C/c1ccccn1)c1cc(-c2ccc(Br)s2)[nH]n1` gave Pf growth 96h inactive, Pf growth 48h inconclusive, HCV inhibitor inactive, Shiga toxin inh inactive, HCMV antiviral inactive and Cycloheximide cs inactive.
For COc1ccc(-c2c(C)c3ccc(O)c(CN4CCCC4)c3oc2=O)cc1 the results were HCMV antiviral inactive.
For CC1CC1c1ccc(/C=C(\C#N)C(=O)Nc2ccc(Cl)cc2)o1 (stereo unspecified) the results were Pf growth 96h inactive, Pf growth 48h inactive, HCV inhibitor inconclusive, Shiga toxin inh 113.3, HCMV antiviral inactive and Cycloheximide cs 63.0.
COc1ccc(NC(=O)C2CCCCN2S(=O)(=O)c2ccc(F)cc2)cc1 (stereo unspecified) was read as Pf growth 96h 0.59µM, Pf growth 48h inactive, HCV inhibitor inconclusive, Shiga toxin inh inactive, HCMV antiviral inactive and Cycloheximide cs inactive.
